Ba CapD inh = CapD enzyme inhibition; AID 492967; z-score (concentration not given with the values); purified CapD enzyme, fluorescence intensity read-out; stronger effect = lower value; actives 0.23% (n = 140,000); in the data active = z-score mostly below about -2.9, no sharp cut-off; inactive = mostly above about -1.9
Large screens that a line does not name were inactive. The full list was thinned out, with hits kept by preference.

COC(=O)c1ccc2c(c1)NC(=O)c1ccccc1S2	none
Cc1cc(C(=O)O)c(C)n1-c1ccc(Cl)cc1	none
O=[N+]([O-])c1cccnc1Oc1cncc(Cl)c1	none
CSCCC(C(=O)O)N1C(=O)/C(=C/c2ccc(O)cc2)SC1=S (stereo not given)	Ba CapD inh -4
CCOc1ccc(NC(=O)C2=C(C)NC(=O)NC2c2cc(OC)ccc2OC)cc1 (stereo not given)	none
O=C(OCCCC1CCCCC1)N1CCN(c2ccc(C(F)(F)F)cn2)CC1	none
CNc1ccccc1C(N)=O	none
CCOC(=O)c1[nH]c(=O)[nH]c1COC(=O)CNC(=O)c1ccccc1	Ba CapD inh -6.1
Cc1ccc(N2C(=O)NC(=O)/C(=C\c3cc(C)n(-c4cc(C(=O)O)cc(C(=O)O)c4)c3C)C2=O)cc1	none
O=C(Nc1ccc(CSc2ccccc2)cc1)c1cccc(C(F)(F)F)c1	none
COC(CN(C)C(=O)c1ccc2c(c1)NC(=O)c1ccccc1S2)OC	Ba CapD inh -6
O=C(O)c1ccc(C(=O)O)c2c(-c3ccc4c(=O)n5c6ccccc6nc5c5ccc(C(=O)O)c3c45)ccc(C(=O)O)c12	Ba CapD inh -8.4
Cc1[nH]c2ccccc2c1Sc1ccccc1N	none
CN1CCC(=C2c3ccccc3CC(=O)c3sccc32)CC1	none
O=C(O)CN1C(=O)Nc2ccc(Br)cc2C1c1ccccc1 (stereo not given)	none
CSC1=C(C#N)C(=C(C#N)C#N)NC(C)=N1	Ba CapD inh -4.5
c1csc(-c2ccc(-c3ccn[nH]3)s2)c1	none
O=C1Nc2ccc(Br)cc2/C1=N/N1C(=O)C(O)=CC1(O)c1ccccc1 (stereo not given)	Ba CapD inh -4.13
CCOC(=O)c1cccc(NC(=O)C(CC(C)C)NC(=O)C2CCCCC2)c1 (stereo not given)	none
CN(C)S(=O)(=O)c1ccc(C(N)=O)cc1	none
O=C1NC(=S)N(c2ccccc2)C(=O)/C1=C\c1ccoc1	Ba CapD inh -5.73
COc1ccc(-c2nn(-c3ccccc3)cc2CC#N)cc1OC	none
CSc1sc(=S)sc1SCCC#N	none
Cc1ccc(C)n1-c1sccc1C(=O)CC#N	none
CC1(C)OC(=O)C(=Cc2cccs2)C(=O)O1	none
CCN1CCN(c2ncnc3c2c(-c2ccccc2)cn3-c2ccc(Cl)cc2)CC1	none
C=CCSc1ncc2c(=S)[nH]c(=S)[nH]c2n1	Ba CapD inh -4.6
C=C1C(C(=O)NCc2ccco2)C1C(=O)NCc1ccco1 (stereo not given)	Ba CapD inh -10.2
CC1(C)CC(=O)C(C(=S)Nc2ccccc2)C(=O)C1	none
OCCn1c(-c2ccccc2)nc2ccccc21	none
COc1ccc2[nH]c3c(=O)n(CCCC(=O)NCc4ccco4)c(=S)[nH]c3c2c1	none
FC(F)(F)c1nc(N2CCCCC2)nc2c1CCCCC2	none
CC(=O)Oc1ccccc1C(C)=O	none
CCCCN(CC)Cc1ccc(CNC(=O)Nc2ccccc2)o1	Ba CapD inh -5.07
CC(=O)Nc1ncnc2sc3c(c12)CCCC3	Ba CapD inh -8.8
CCc1nc(C)ccc1OCC(N)=O	none
CCC(C(=O)O)N1C(=O)/C(=C/c2ccccc2)SC1=S (stereo not given)	none
CC1=NN(c2ccccc2)C(=O)C1	none
COC(=O)C1=C(Nc2ccccc2NC(=O)c2ccc(Cl)cc2)CSC1	none
CC(=O)Nc1ccc(-n2c(C)ccc2C)c(C(=O)O)c1	Ba CapD inh -4.8
O=C(CN1C(=O)COc2ccccc21)Nc1ccc(Cl)cc1	none
Cc1ccc(N/N=C2/CCCNC2=O)cc1	none
Cc1cc(C)n(-c2ccc(C(=O)O)cc2)n1	none
CCc1nc(C)ccc1OCC(=O)O	Ba CapD inh -5
O=C(Cn1cnc2sc3c(c2c1=O)CCCC3)NCC(=O)N1CCN(Cc2ccc3c(c2)OCO3)CC1	none
O=C(NCc1ccco1)NCC(F)(F)F	none
CC(C)NC(=O)NC1CCN(S(=O)(=O)c2ccc(Cl)cc2)CC1	none
O=C(NCCc1ccc(F)cc1)OCCN1CCN(Cc2cc3ccccc3o2)CC1	none
CCOC(=O)c1sc2nc(C)nc(N3CCc4ccccc4C3)c2c1C	none
CCC(CO)NC(=O)CCOC(Cc1cnccn1)c1ccc(C(F)(F)F)cc1 (stereo not given)	none
CCN(CC)C(=S)SCc1nc(N)nc(Nc2ccccc2OC)n1	none
CC1=NN(c2ccc(C(=O)NCc3ccc(N(C)C)cc3)cc2)C(=O)C1	none
CC(C)C(=O)NC(C)C(c1cccs1)N1CCOCC1 (stereo not given)	none
O=C(COC(=O)C12CC3CC(CC(Cl)(C3)C1)C2)c1ccccc1	none
CCN1CCN(C(c2cccs2)C(C)NC(=O)Cc2cccs2)CC1 (stereo not given)	none
CCOC(=O)C12CCCC(CCC1)C(=O)O2	none
Cc1nn(CCC(=O)N2CCc3ccccc32)c(C)c1S(=O)(=O)N1CCCC1	none
O=C1c2ccccc2-c2nn(C(=O)c3ccco3)c3cccc1c23	none
CCC(O)(C#CCN1CCOCC1)CC	none
COc1ccc(OCC(=O)Nc2cccnc2)cc1	none
CCOC(=O)N1CCN(CC(O)COc2ccc(C3CCCCC3)cc2)CC1 (stereo not given)	none
N#CC1=C(N)Oc2n[nH]c(-c3ccc4c(c3)OCO4)c2C12C(=O)N(CC(=O)O)c1ccccc12 (stereo not given)	none
Cc1noc(/C=C/N(C)C)c1S(=O)(=O)NCCN1CCC(Cc2ccccc2)CC1	none
CCC(=O)Nc1ncnc2sc3c(c12)CCCC3	none
COC(=O)CSC1=C(C#N)C(c2ccccc2C)C(C#N)C(=O)N1 (stereo not given)	none
O=C1/C(=C/c2cccs2)Cc2ccccc21	none
COc1ccc(OC)c(C2=NOC(C(=O)NC(C)(C)C)C2)c1 (stereo not given)	none
CCOc1cccc2c1OC(c1ccccc1Cl)N1N=C(c3cccc(OC)c3)CC21 (stereo not given)	none
Cc1ccc(C)n1-c1sccc1C(=O)O	Ba CapD inh -11
CON(C)C(=O)Nc1cc2sccc2nc1C(F)(F)F	none
CC(N=CC1=C(O)CNC1=O)c1ccccc1 (stereo not given)	none
Cc1cc(C)c(C=C2C(=O)OC(C)(C)OC2=O)[nH]1	none
CCOC(=O)/C(C#N)=C/Nc1ccn[nH]1	none
c1ccc(-c2nc3cc4ccccc4cc3nc2-c2ccccc2)cc1	none
CN1CCN(C(c2ccncc2)c2ccc3cccnc3c2O)CC1 (stereo not given)	none
COc1cc(NC(=S)NC(C)c2cn(C)nc2C)cc(OC)c1 (stereo not given)	none
O=C(NCc1ccco1)C1c2ccccc2Oc2ccccc21	none
CC1Cc2ccccc2N1S(=O)(=O)c1ccccc1 (stereo not given)	none
Cc1cc(O)c(C=Nc2cccc(F)c2)c(=O)o1	none
CN1C(=O)C(C)(C)c2cc(S(=O)(=O)N(C)Cc3ccco3)ccc21	none
COC(=O)CN1C(=S)N(C)C(=O)/C1=C/c1ccco1	Ba CapD inh -4.1
COCc1cc(C)c(C#N)c(=O)[nH]1	none
CC1=NN(c2ccc3c(S(=O)(=O)O)cc(S(=O)(=O)O)cc3c2)C(=O)C1	Ba CapD inh -6
N#Cc1c(N)nc2sc(C(=O)c3ccccc3)c(N)c2c1-c1ccccc1	none
C=CCNC(=O)c1ccc2c(=O)n(Cc3ccco3)c(=S)[nH]c2c1	none
S=c1[nH]c(=S)c2cnc(N3CCOCC3)nc2[nH]1	none
CSc1nc2nc(N)nc(N)c2s1	none
O=C1OCCN1/N=C/c1ccc([N+](=O)[O-])o1	none
O=C(CSCc1nc(-c2ccccc2)cs1)NNC(=O)OCc1cccc(OCc2ccccc2)c1	none
